Data from PubChem BioAssay (Tox21).
Results filed as inconclusive are left out. Unmarked numbers belong to inactive results. Active and inactive are the calls of the source. Calls come from the whole dose curve.

assay: p53 small molecule agonists, cell-based qHTS assay with rat liver microsomes: qHTS cell viability counter screen (AID 1963580); conditions: p53RE-bla HCT-116 + rat microsomes, ATP viability, 16 h; series mostly up to 66 µM; activity change, negative = cytotoxicity: at the top concentration; note: nearly all actives have a fitted effect of over 45% in size
Description: National Center for Advancing Translational Sciences [NCATS]
Division of Preclinical Innovation [DPI]
U.S. Environmental Protection Agency [EPA]
National Institutes of Environmental Health Sciences [NIEHS]
National Toxicology Program [NTP]
U.S. Food and Drug Administration [FDA]
p53, a tumor suppressor protein, is activated following cellular insult, including DNA damage and other cellular stresses. The activation of p53 regulates cell fate by inducing DNA repair, cell cycle arrest, apoptosis, or cellular senescence. The activation of p53, therefore, is a good indicator of DNA damage and other cellular stresses. The CellSensor p53RE-bla HCT-116 cell line contains a stably integrated beta-lactamase reporter gene under control of the p53 response elements. The activation of the reporter gene under culture conditions can be detected by fluorescence intensity. This cell line was used to screen the Tox21 10K compound library in the condition of presence of rat liver microsomes and to identify agonists that activate the p53 signaling pathway after in vitro metabolic activation (Ooka et al., Archive of Toxicology 96:1975-1987, 2022). The cytotoxicity of the Tox21 compound library against the p53 RE-bla HCT-116 cell line was tested in parallel by measuring the intra cellular ATP content in the same wells.
Tox21 Assay Protocol Summary:
The p53RE-bla cells were dispensed at 4,000cells/3ul/well in 1536-well black-clear bottom plates. After the assay plates were incubated at 37 C, 5% CO2 incubator for 5 hours, 23 nL of compounds dissolved in DMSO, positive controls or DMSO only was transferred to the assay plate. Following compound addition, 3 uL of rat liver microsomes (Molecular Toxicology, Boone, NC) at final concentration of 0.5 mg/mL and 1uL of B-Nicotinamide adenine dinucleotide 2'-phosphate (NADPH) at final concentration of 0.5 mg/mL were transferred to the assay plate. The plates were incubated at 37 C for 16 hours. 1 uL of LiveBLAzer detection mixture was added to each well and the plates were incubated at room temperature in the dark for 2 h. Fluorescence intensity at 460 and 530 nm emission and 405 nm excitation were measured by an Envision plate reader. For cell viability readout that measures cytotoxicity, 4 ul/well of CellTiter-Glo reagent was added into the assay plates using a Flying Reagent Dispenser. After 30 min incubation at room temperature, the luminescence intensity in the plates was measured using a ViewLux plate reader.
% is set by controls: 0 for no effect and ±100 for the full control effect; potency is the fitted concentration of half-maximal effect.

| SMILES | activity change, negative = cytotoxicity | Potency |
| --- | --- | --- |
| CCCc1ccc(N)cc1 | 1.87% |  |
| CCC(C)CO (stereo not given) |  | inactive |
| CCCC(=O)C(C)=O | 6.4% |  |
| CC(=O)CCC(C)C |  | inactive |
| COc1cc(OC)nc(O[C@H](C(=O)O)C(OC)(c2ccccc2)c2ccccc2)n1 | 12.4% [at 30.3 µM] |  |
| COC(=O)CCCCC(=O)O | 16.1% |  |
| CC1=CCC(O)(C(C)C)CC1 (stereo not given) | 2.28% |  |
| C=C(C)C(=O)OCCC(C)OC(=O)C(=C)C (stereo not given) | -11.5% |  |
| O=[N+]([O-])c1ccc(Oc2ccc([N+](=O)[O-])cc2)cc1 | 4.44% |  |
| COC(=O)c1ccc([N+](=O)[O-])cc1 | -1.45% |  |
| CN1CCc2cccc3c2[C@H]1Cc1ccc(O)c(O)c1-3 |  | inactive |
| COC(OC)OC | 2.82% |  |
| O=S(=O)(O)c1ccc(N=Nc2c(O)ccc3cc(S(=O)(=O)O)ccc23)cc1 |  | inactive |
| CCCO | -9.93% |  |
| CC(C)(C)CC(C)(C)c1ccc(O)c(-n2nc3ccccc3n2)c1 |  | inactive |
| CC1=C(C=O)C(C)(C)CC=C1 | -1.42% |  |
| CCCCc1ccc2cccc(S(=O)(=O)O)c2c1 | 3.96% |  |
| CN(C)Cc1ccccc1O | 1.38% |  |
| CCO[Si](C)(OCC)OCC | 0% |  |
| CO[Si](CCCNCCC[Si](OC)(OC)OC)(OC)OC | -4.54% |  |

| SMILES | activity change, negative = cytotoxicity | Potency |
| --- | --- | --- |
| CC(=O)OCC(=O)Nc1cc(C#N)cc(NC(=O)COC(C)=O)c1Cl | -0.901% [at 30.3 µM] |  |
| CC1(C)O[C@H]2CC(=O)OC[C@]23[C@H]2CC[C@@]4(C)[C@H](c5ccoc5)OC(=O)[C@H]5O[C@]54[C@]2(C)C(=O)C[C@@H]13 | 0.331% [at 30.3 µM] |  |
| CCCCC1CCC(O)CC1 (stereo not given) | 6.53% |  |
| O=[N+]([O-])c1ccccc1CCO | -0.67% |  |
| O=C(NCN1CCOCC1)c1cnccn1 | -5.48% [at 30.3 µM] |  |
| O=C(O)C(=O)Nc1cccc(-c2nn[nH]n2)c1 | 5.87% [at 30.3 µM] |  |
| CN(Cc1cnc2nc(N)nc(N)c2n1)c1ccc(C(=O)N[C@@H](CCC(=O)O)C(=O)O)cc1 |  | inactive |
| Cn1cnc2c(F)c(Nc3ccc(Br)cc3Cl)c(C(=O)NOCCO)cc21 | -10.6% [at 30.3 µM] |  |
| CCCCCCCN | 1.36% |  |
| CCCCCCCCCCCCCCCCCCOCC(O)CO (stereo not given) | -8.17% [at 30.3 µM] |  |
| C=C(C)C(=O)OCCC[Si](Cl)(Cl)Cl | -8.6% |  |
| CCCSc1ccc2nc(NC(=O)OC)[nH]c2c1 | 17.6% [at 30.3 µM] |  |
| CC(C)(C)CC(C)(C)c1ccc(Nc2ccc(C(C)(C)CC(C)(C)C)cc2)cc1 | -9.33% [at 5.99 µM] |  |
| CCCCC(CC)COP(=O)(O)OCC(CC)CCCC (stereo not given) |  | 28.9 µM (active) |
| O=C(Oc1ccccc1)c1ccccc1 |  | inactive |
| CC(C)CCOCCC(C)C | -3.85% |  |
| C1CCCNCCC1 | 1.4% |  |
| Nc1ccc2c(S(=O)(=O)O)cccc2c1S(=O)(=O)O | 1.61% [at 30.3 µM] |  |
| COC(=O)c1cc(Cl)ccc1NS(=O)(=O)C(F)(F)F | -8.57% [at 30.3 µM] |  |
| Cc1ccc(C(=O)C(=O)O)cc1C | 0.217% [at 30.3 µM] |  |
